Only some compounds are listed: those with a hit (about 1.5% of all), similar ones and a draw of the others.
CASP6 VEID inh: human caspase-6 inhibitors, primary screen, biochemical, VEID-R110 fluorescence, single point, set 2. P55212. purified caspase-6, Z-VEID-R110 cleavage fluorescence. inhibition, % at 12.5 µM. actives 0.53% (n = 350,000);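 active = mean inhibition across replicates at least about 35%, with every replicate also reaching that limit, limit read from the data; inconclusive = only one of the two criteria met; inactive = neither criterion met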;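 note: 0% = median of neutral control wells and 100% = no fluorescence left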
Target sequence (P55212 24-179 limits assumed): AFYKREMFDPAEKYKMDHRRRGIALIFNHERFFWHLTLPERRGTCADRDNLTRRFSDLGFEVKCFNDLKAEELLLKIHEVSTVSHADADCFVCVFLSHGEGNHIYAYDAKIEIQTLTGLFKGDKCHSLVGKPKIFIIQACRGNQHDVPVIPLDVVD
Target sequence (P55212 194-293 limits assumed): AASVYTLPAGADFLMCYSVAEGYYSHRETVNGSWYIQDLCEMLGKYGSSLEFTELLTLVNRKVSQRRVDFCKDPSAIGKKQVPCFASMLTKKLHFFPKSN
NSD2 HMT inh: NSD2 histone methyltransferase inhibitors, primary screen, biochemical, AlphaScreen, single concentration, set 2; NSD2 peptide methylation, 120 min; inhibition, % at 12.5 µM; actives 0.54% (n = 310,000); AID 743445, 2014; in the data active = inhibition above about 50%
miR122 inh: miR-122 Renilla sensor signal increase in Huh7, primary screen, miR-122 inhibitor project, cell-based, single point, plate reader; AID 602342, 2012; Huh7 miR-122 Renilla luciferase sensor, 48 h; neutral wells = 0, positive control = 100; activation (reporter increase), % at 12.5 µM; actives 0.3% (n = 340,000);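 active = mean replicate activation score at least 90 and every replicate individually at or above 90; inconclusive = only one of the two criteria met; inactive = neither criterion met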;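 note: higher luciferase means less miR-122 activity so hits act as miR-122 inhibitors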
MLL AF4-AF9 inh: inhibitors of AF4 peptide binding to AF9, primary screen, biochemical, AlphaScreen, biotin-AF4 peptide, FLAG-AF9, single point | inhibition, % at 10 µM | actives 0.47% (n = 350,000) | Protein AF-9 (Homo sapiens), P42568;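 active = every replicate reaching a set inhibition limit, whatever the replicate mean, cut at about 25% in these data; inconclusive = mean inhibition reaches that limit but some replicates miss it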;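 note: 0% = plate neutral control median and 100% = total signal loss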
RAD52 anneal inh: RAD52 DNA annealing inhibitors, primary screen, biochemical, FRET, single point, set 2; DNA repair protein RAD52 homolog (Homo sapiens), P43351; recombinant RAD52 DNA annealing, FRET fluorescence; inhibition, % at 18.7 µM; actives 0.46% (n = 360,000); AID 651710, 2012;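 active = every replicate showing at least 50% inhibition; inconclusive = mean inhibition at least 50% but not in every replicate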
* marks the source's active call; other numbers are inactive results; ? = inconclusive; . = no result shown; ! = not active in a repeat; [ ] = another dose, or the depositor's remark.

SMILES	CASP6 VEID inh	NSD2 HMT inh	miR122 inh	MLL AF4-AF9 inh	RAD52 anneal inh
O=C(O)c1cc(-c2ccc(-c3c(-c4ccc5c(c4)OCO5)noc3-c3ccsc3)cc2)nc2ccccc12	37*	.	-4	1	-4
C/C=C/c1cnc2c(c1)C(=O)N([C@H](C)CO)C[C@H](C)[C@@H](CN(C)C(=O)NCCC)O2	6	.	80[16.7 µM]	0	6
CSc1nc(-c2ccc(C)cc2)[nH]c1S(=O)(=O)c1ccccc1	.	-5	126*	.	.
CCOc1ccc2[nH]c3c(NCCC(C)C)ncnc3c2c1	1	0	.	1	1
CCOc1ccc(S(=O)(=O)N2CCCCC2)cc1NC(=O)Cc1ccsc1	-1	0	6	-3	-8
O=C(C1CCCC1)N1CC2(C1)[C@H](c1ccccc1)[C@H](CO)N2C(=O)CC1CC1	.	.	.	-2	-10
CCC(=O)N1C[C@H](C)[C@H](OC)CN(C)C(=O)c2cc(NC(=O)c3cnccn3)ccc2OC[C@H]1C	3	.	-5[16.7 µM]	0	-3
C=CC(=O)Nc1ccc(N(C)c2ccnc(Nc3ccc(N4CCN(C)CC4)cc3)n2)cc1	-72	.	.	60*	100*
CCOc1cc2c(C#N)c(N(CC)CC)nc(N)c2c(N)n1	.	.	-2	.	-2
COc1ccc(N2CCN(CC(O)COC(c3ccc(F)cc3)c3ccc(F)cc3)CC2)cc1 (configuration not stated)	1	7	-8	27*	-5
O=C(COC(=O)c1c2c(nc3ccccc13)CCN(Cc1ccccc1)C2)Nc1c(F)cccc1F	2	1	175*	8	-335
CCCNC(=O)C[C@@H]1CC[C@@H]2[C@H](COc3ccc(NC(=O)c4cc(C)on4)cc3C(=O)N2C)O1	1	.	5[16.7 µM]	-15	-3
CCOc1ccc2[nH]c3c(NCCN(C)C)ncnc3c2c1	-7	6	-11	9	65*
C[C@H](CO)N1C[C@H](C)[C@@H](CN(C)Cc2ccc(C(=O)Nc3ccccc3N)cc2)Oc2c(NS(=O)(=O)c3ccccc3)cccc2C1=O	-2	.	.	1	13
O=C(N/N=C/c1ccc(O)c(O)c1)N/N=C/c1ccc(O)c(O)c1	75*	.	.	-4	-1
COCC#Cc1ccc2c(c1)O[C@H](CN(C)S(=O)(=O)c1ccc(OC)cc1)[C@H](C)CN([C@H](C)CO)S2(=O)=O	0	.	120*[16.7 µM]	3	-26
COc1ccc(N=Nc2ccc(N)nc2N)cc1	3	11	-1	13	5
Cc1ccc(-n2nc(C(=O)N3CCOCC3)cc2-c2ccc(Cl)cc2)cc1	.	1	5	.	.
CCOc1cc(C)c(S(=O)(=O)Nc2ccc(Cl)cn2)cc1C	.	0	124*	.	.
COC(=O)CSc1nc2ncccc2[nH]1	.	25	-10	.	.
Cc1cc(N2CCN(Cc3nc(-c4ccc(Cl)cc4)oc3C)CC2)cc(C)n1	-9	.	0	-12	6
COc1ccc(C#Cc2ccc3c(c2)[C@]2(C(=O)N3)[C@H](C(=O)N3CCN(c4ncccn4)CC3)[C@H]3C(=O)O[C@H](c4ccccc4)[C@H](c4ccccc4)N3[C@@H]2c2ccc(OCCO)cc2)cc1	2	.	.	-2	-19
Cc1cc2c(NC(=O)CC(C)(C)CC(=O)O)cccc2nn1	12	31	.	1	-3
CCn1nc(C(=O)Nc2ccc(S(=O)(=O)Nc3nccs3)cc2)c2ccccc2c1=O	.	1	93*	.	.
COc1ccc(S(=O)(=O)N(C)C[C@H]2Oc3c(NS(=O)(=O)c4c(C)noc4C)cccc3C(=O)N([C@H](C)CO)C[C@H]2C)cc1	.	.	-1[16.7 µM]	2	-39
SMILES	CASP6 VEID inh	NSD2 HMT inh	miR122 inh	MLL AF4-AF9 inh	RAD52 anneal inh
COc1ccc2c3c(n(C)c2c1)[C@H](CO)N(C(=O)C1CC1)CC31CCN(C(=O)Nc2cccc(F)c2)CC1	0	.	.	8	1
CCOC(=O)c1ccc2ncc(C(=O)OCC)c(Nc3ccc(N4CCOCC4)cc3)c2c1	2	8	.	26*	-3
CSc1nsc(SCC(=O)Nc2ccc3c(c2)OCCO3)n1	.	-6	-1	.	.
O=C(NCc1ccncc1)c1cccc(S(=O)(=O)Nc2ccc(F)cc2)c1	-9	3	91*	1	3
CO[C@H]1O[C@H](CO)[C@@H](OC(=O)Nc2ccc3c(c2)OCO3)[C@H](OC(=O)Nc2ccccc2)[C@H]1OC(=O)Nc1ccccc1	-2	.	.	1	15
Cc1ccccc1NC(=O)CN1C(=O)S/C(=C\c2ccc(-c3cc(C(=O)O)ccc3C)o2)C1=O	0	14	8	-1	-436
O=C(O)Cc1ccc(N=Nc2c(O)c(C(=O)O)cc3ccccc23)cc1	40*	39	-5	6	-28
O=C(CSc1nc2ncccc2[nH]1)NC1CCCC1	-1	-2	.	40*	-14
C[C@@H]1CN([C@H](C)CO)S(=O)(=O)c2ccc(C3=CCCCC3)cc2O[C@H]1CN(C)C(=O)C1CC1	7	.	8[16.7 µM]	-2	4
O=C(Nc1cc(F)ccc1F)N1[C@@H]2CNC[C@H]1C2c1ccc(-c2ccc(F)cc2)cc1 (some centres not stated)	-1	.	.	-1	58*!
COc1ccc(N2C(=O)Cc3ccccc3C2=O)cc1	43*	3	4	-26	-10
C#CCOCCOCCOCCNc1nc(N2CCN(C(=O)[C@H]([C@@H](C)CC)n3cc([C@@H](N)CC(C)C)nn3)CC2)nc(N2CCN(C(=O)[C@H]([C@@H](C)CC)n3cc([C@@H](N)CC(C)C)nn3)CC2)n1	-5	.	-22	18	-22
COc1ccc(S(=O)(=O)Nc2ccc3c(c2)COC3=O)cc1OC	.	-1	150*	.	.
COc1ccccc1CCC(=O)Nc1ccc2c(c1)CN(CCCn1cccn1)CC2	99*	-6	.	-3	2
O=Cc1ccc(OCC(=O)Nc2ccccc2C(F)(F)F)cc1	1	0	.	-2	-2
CCN1CCN(C(=O)c2ccc(CS(=O)(=O)Cc3ccccc3C)o2)CC1	-1	9	-2	-2	-5
CCOC(=O)C1(CCOc2ccccc2)CCN(Cc2cccc3nonc23)CC1	2	-2	18	26*	-18
C[C@@H]1CN([C@@H](C)CO)C(=O)c2cc(NC(=O)CCC(F)(F)F)ccc2O[C@H]1CN(C)S(=O)(=O)c1ccc(F)cc1	-2	.	2[16.7 µM]	-3	-3
